Data from ChEMBL document CHEMBL3988442, “University of Dundee, Small-Polar-MMV Screening Library” (2021).
Screen size: about 48,000 compounds; about 13,000 (27%) showed an effect of 50% or more. The list shows a part of the results.

These molecules were tested on Wolbachia pipientis (assay: Anti-Wolbachia Cell-Based Screen). Settings: 5 µM.
Format: functional
Design: scale not given: in the data most compounds retested in dose-response had high values

SMILES | Percent Effect [%]
O=C1CCNc2ccc(F)cc2CN1Cc1ccccc1 | 102.2
Cc1noc(C(C)C)c1C(=O)NCc1cccc(CN(C)C)c1 | 74.15
O=C(O)c1csc(S(=O)(=O)Nc2cccc(OC(F)F)c2)c1 | -1.91
CC(=O)NCCNC(=O)NCCCc1cccc(F)c1 | -6.354
CN(C)C(=O)c1cccc(C2CCN(c3ncccn3)CC2)n1 | 135.8
Cc1cc(CN2CCC(C3CCN(Cc4cccnc4)CC3)C2)[nH]n1 (stereo not given) | -58.7
FC(F)(F)C1CN(c2nc(-c3ccccc3)no2)CCO1 (stereo not given) | 1.85
Cc1nc(C)n(CC2CCCN2CCCOc2ccc(F)cc2)n1 (stereo not given) | 2.053
CN(C)c1cccc(C(=O)N2CCCSCC2CN2CCCC2)c1 (stereo not given) | 112.4
O=C1C(NCc2nnc3n2CCCC3)CCN1c1ccccc1 (stereo not given) | 4.078
CC(NCc1ccc(OCC(N)=O)cc1)c1ccc(Cl)cc1Cl.Cl (stereo not given) | -2.997
CCCNC(=O)C(C)NC(=O)CCc1ccccc1Br (stereo not given) | -13.88
CC[C@@]1(O)CCN(C(=O)CCNC(=O)c2ccc(F)cc2)C[C@H]1O | -29.52
CCc1noc(CS(=O)(=O)Cc2nc(Cc3ccccc3)no2)n1 | 6.103
O=C(Cc1cccnc1)N1CCCC(n2cncn2)C1 (stereo not given) | 106.6
COc1ccc(NC(=O)NCc2cccc(N(C)C)n2)c(Cl)c1 | 3.933
CCC1CN(C(=O)c2csc(-c3cnn(C)c3)n2)CCO1 (stereo not given) | 8.184
Cc1nc(CN2CCO[C@H]3CN(C(=O)c4cscn4)C[C@H]32)cs1 | -19.39
CC(C)c1noc(C(C)N2CCN(CCO)CC2)n1 (stereo not given) | -1.52
COCCN1CCN(Cc2c(C)noc2C)Cc2cccnc21.O=C(O)C(F)(F)F.O=C(O)C(F)(F)F | -0.8432
COc1ccc(NC(=O)CCC2CCCN(S(=O)(=O)C3CC3)C2)cc1Cl (stereo not given) | 5.788
Cc1cnc(-c2nc(C3CCN(Cc4ccccc4O)CC3)no2)cn1 | 140.6
CO[C@@H]1CN(c2ccccc2)S(=O)(=O)[C@@]12CCNC2 | 127.8

SMILES | Percent Effect [%]
CCS(=O)(=O)N1CCC2(CN(Cc3ccc(C)o3)C2)C1 | -24.8
CCc1nc(C2CCCN2CC(=O)Nc2c(C)n[nH]c2C)no1 (stereo not given) | 6.679
Cc1n[nH]c(C2CN(C(=O)c3ccon3)CCO2)n1 (stereo not given) | -8.521
C=C(C)COc1cccc(C(=O)N(C)C(C)c2ccncn2)c1 (stereo not given) | -7.553
OCC1CN(Cc2nc(C(F)(F)F)cs2)c2ccccc2O1 (stereo not given) | 3.254
C[C@@H](NCc1cccc(Cl)c1)c1onc(-c2ccccc2)c1C(=O)O | -2.837
CC(=O)N1CCCC2(C1)CN(c1nncs1)CCO2.O=C(O)C(F)(F)F (stereo not given) | 117
CC(C)c1nc(CN2CCCCC2)cs1 | -7.213
O=C(NCc1ccccc1CN1CCC(O)CC1)Nc1ccncc1 | -8.548
CNC(=O)c1cccc(CCNc2ccc(C#N)cn2)c1 | -20.96
CN1CCN(c2ncccc2CNc2ncccc2C#N)CC1 | 1.331
Cc1ccccc1C(=O)N1CCN(c2ccc(-n3cncn3)nn2)CC1 | 17.86
O=C(Cc1ccc2c(c1)OCCCO2)Nc1nnn[nH]1 | 102.7
Cn1ccc(CN2CCCC23CCN(Cc2nccn2C)CC3)n1.O=C(O)C(F)(F)F.O=C(O)C(F)(F)F | 97.85
CCOCCC(=O)NCC1COc2c(cccc2OC)C1 (stereo not given) | -9.333
Cc1nc(CNC(=O)N2CCCC(c3ncc[nH]3)C2)sc1C (stereo not given) | -13.73
O=C(NCc1nc2ccccc2[nH]1)c1cnn2c1OCCC2 | 8.573
O=C(N[C@@H]1CN(Cc2ccc3[nH]ccc3c2)C[C@H]1O)c1cscn1 | 101.2
Cc1ccc(NCCCNC(=O)C2CC3(CCNCC3)CN2C)nc1 (stereo not given) | -3.217
CCS(=O)(=O)N1CCCc2ccc(NC(=O)Cc3ccc(F)cc3)cc21 | -6.577
CCc1nc(NC2CCCN(C(=O)C3CC3)C2)c2cnn(C)c2n1 (stereo not given) | 100.4
CNC(=O)CCc1cccc(C2CCCN(c3cc(C)ncn3)C2)n1 (stereo not given) | 97.41
O=C(NCCCNC(=O)c1cccc(O)c1)Nc1ccc(Cl)cc1 | 112

SMILES | Percent Effect [%]
CNC(=O)c1cnn2c(C3CCCN3C)ccnc12 (stereo not given) | 176.6
O=C(Nc1ccc2c(c1)OCO2)N1CCCC1c1ccco1 (stereo not given) | -0.7591
CN(Cc1cnc(N)nc1)C(=O)C1CC(=O)N(Cc2ccncc2)C1 (stereo not given) | -0.2602
CC(=O)CN1CCC2(CC1)c1ccccc1[C@@H](N1CCSCC1)[C@@H]2O | -3.937
CCc1cc(O)n2nc(C3CCN(C(=O)c4ccccn4)CC3)cc2n1 | 117.9
FC(F)Oc1ccccc1CNCc1cc(Br)c2c(c1)OCO2 | 6.017
O=C(O)C(F)(F)F.O=C1COC2(CCN(c3ncccn3)CC2)CN1 | 1.956
O=C(NCCN1CCCC(CO)C1)c1ccc2sccc2c1 (stereo not given) | 0.9044
CCCc1nnc(NC2CCN(C3CCCC3)CC2)o1 | -6.832
O=C(O)C(F)(F)F.O=C(O)C(F)(F)F.O=C(O)CN1CCCC2(CCN2Cc2cccc(F)c2)C1 (stereo not given) | 109.4
CC(=O)N1N=C(c2ccncc2)OC1C(=O)N(C)CCc1ccccc1 (stereo not given) | 108.6
O=C(COCCOc1ccccc1)N1CCCC(n2ccnc2)C1 (stereo not given) | 75.36
Cc1noc(C)c1CC(=O)NCCc1cccs1 | 21.95
CC(C)NC1CCc2c(ccc(=O)n2CCN(C)C)C1.O=C(O)C(F)(F)F.O=C(O)C(F)(F)F (stereo not given) | 8.884
CCN(CC)S(=O)(=O)c1ccc2c(c1)N(Cc1cccnc1)C(=O)CS2 | 103.1
CN(C)C(=O)C1CN(Cc2nccs2)CCN(S(C)(=O)=O)C1 (stereo not given) | 115
Cc1cc(C(=O)N2CCNC(=O)CC2)c(C)n1CC(F)(F)F | -3.477
CCN1CCN(C(=O)c2cnc(Cc3c(Cl)cccc3Cl)nc2O)CC1 | 1.362
COC1CCN(C(=O)Cn2nc(C)cc2C)CC1 | -14.02
CCOCc1cnc2n1CCN(C(=O)Cc1ccco1)C2C (stereo not given) | -11.07
CNc1cc(C)nc(C2COCCN2Cc2csc(C)n2)n1 (stereo not given) | 118.8
CCS(=O)(=O)CCNC(=O)[C@@]12CNC[C@@H]1CN(C1CCCC1)C2 | 17.06
Cc1c(C(=O)NC2(C#N)CCSC2)nnn1-c1ccccc1Cl (stereo not given) | 1.619

SMILES | Percent Effect [%]
O=C(O)C(F)(F)F.O=C([C@H]1CCCO1)N1CCCC2(COCCN(c3ccccc3)C2)C1 (stereo not given in full) | 121.5
CN(CC1(O)CCCCC1)C1CCCN(Cc2noc(C3CC3)n2)C1 (stereo not given) | 0.01553
CCCn1ccc(C(=O)N2CCOC(c3nc(-c4cccs4)no3)C2)n1 (stereo not given) | 4.055
c1cc(CN2CCCN(c3ccc4cc[nH]c4n3)CC2)ccn1 | -27.97
Cn1cc(CN2CCO[C@@H]3CN(C4CCCC4)C[C@@H]3C2)cn1.O=C(O)C(F)(F)F.O=C(O)C(F)(F)F | -1.397
Cn1cc(-c2csc(CN3CCOCC3)n2)cn1 | -11.66
CC(C)N(C)C[C@H]1OC[C@@H]2CCN(Cc3cccc(C#N)c3)C[C@@H]21.O=C(O)C(F)(F)F.O=C(O)C(F)(F)F | 7.862
Cc1nc(CCN(C)C(=O)CN2C(=O)OC[C@@H]2c2ccccc2)no1 | 2.107
CCN1C(=O)CC(c2ccccc2)C12CCN(c1ncc(C)cn1)CC2 (stereo not given) | -13.83
N#Cc1ccc(CN2CCC(CCc3ccc(O)cc3)CC2)cc1 | -49.48
COc1ccc(C(=O)N2CCCC(CNS(C)(=O)=O)C2)cc1F (stereo not given) | 1.055
Cc1cnn(CC2CCN(c3cc(C(C)C)nc4ccnn34)CC2)c1 | -2.497
COc1ccc(C(CO)NC(=O)Nc2cccnc2)cc1 (stereo not given) | -17.84
Cc1n[nH]c(C)c1CCN(C)C(=O)c1ccc(CCC(C)(C)O)cc1 | 11.25
O=C(Nc1ccc(F)cc1)C1CNCCN1C(=O)CC1CCCCC1 (stereo not given) | -14.62
Cn1ccnc1C1CCCN(C(=O)c2cc(F)cc(F)c2)C1 (stereo not given) | 106.9
Cc1nc(C)n(CC2CN(c3ccc(C#N)cn3)CCO2)n1 (stereo not given) | -2.345
O=C(c1ccc(O)nc1)N1CCc2ccc(O)cc2C1 | -1.234
Cc1ccc(CN2CC[C@H]3CO[C@H](CN(C)Cc4ccco4)[C@H]3C2)s1.O=C(O)C(F)(F)F.O=C(O)C(F)(F)F | 10.16
c1ccc(-c2nccc(CNCC3CCCN3c3cccnn3)n2)cc1 (stereo not given) | 1.65
CC(=O)NC1CCN(c2nc(N(C)C)nc3c2CCN(C(C)=O)C3)CC1 | 3.638
CC(C)c1nnc(NC(=O)CCc2cc(F)ccc2F)[nH]1 | -72.05
CN1CCC(N(C)C(=O)CCc2ccc(F)c(F)c2)C1=O (stereo not given) | 2.381

SMILES | Percent Effect [%]
CC(C)c1cc(NCC(O)c2ccc(F)cc2)n2nccc2n1 (stereo not given) | -15.19
Cc1ccc(N2CCC3(CC2)CCN(C2CCOC2)CC3)nn1.O=C(O)C(F)(F)F (stereo not given) | -7.269
CC(=O)N1CCO[C@@H]2CN(C(=O)c3ccccc3)CC[C@@H]2C1 | -4.476
Cn1cc(CNC2CC3(CCN(CC4CC4)CC3)c3ccccc32)cn1.O=C(O)C(F)(F)F.O=C(O)C(F)(F)F.O=C(O)C(F)(F)F (stereo not given) | -14.88
COc1cc(CN2CCCCCC2c2cccs2)cc(OC)c1O (stereo not given) | 139
Cc1nc(C)n(C2CCCN(C(=O)c3csc(C(C)C)n3)C2)n1 (stereo not given) | -3.924
N#CCCCS(=O)(=O)NC(=O)c1cccc(Cl)c1F | -1.006
COC(=O)NCC(=O)N1CCC(c2nc3cc(F)ccc3[nH]2)CC1 | -27.28
O=C(O)C(F)(F)F.c1coc(CN2CCn3c(COCC4CC4)nnc3C2)c1 | -16.88
Cc1cc(CN(C)Cc2ncc(-c3ccccc3)o2)no1 | 85.66
Cc1cc2cc(C(=O)N[C@@H]3CC[C@@H](N4CCCC4)[C@@H]3O)ccc2o1 | 117.2
CC(O)CN1CCC(CNCc2cccc(OC(C)C)c2)CC1 (stereo not given) | -7.306
CCn1cc(CN2CCCN(C(=O)CCc3cccs3)CC2)cn1 | 101.9
Cc1c2ncn(CC(=O)c3ccccc3)c(=O)c2nn1C | 11.22
Cc1cc(N2CCC(C(=O)NC3CC3)CC2)nc(-c2ccncc2)n1 | 96.2
O=C(c1ccc(C2CCCN2)s1)N1CCC2(CCCO2)CC1 (stereo not given) | 16.77
O=C(O)C(F)(F)F.O=C(O)C(F)(F)F.O=C1COC2(COCCN(Cc3cccnc3)C2)CN1c1ccoc1 (stereo not given) | -8.923
O=C(O)C(F)(F)F.O=C(O)C(F)(F)F.c1csc(CN2CCC3(CCCN3CC3CC3)CC2)n1 | 0.06996
CCN(CC)c1ncccc1CNCc1cc2ccccc2s1 | 111.2
Cc1cnc(CN(C)C2CCN(Cc3nc4c(F)cccc4[nH]3)C2)o1 (stereo not given) | 88.38
COc1ccccc1OC1CN(C(=O)CN(C)Cc2ccncc2)C1 | -7.187
O[C@@H]1CCN(c2ccc3c(Cl)ccnc3c2F)C1 | -13.88
CCCn1nnnc1CN(C)C(C)c1ccc(C)cc1 (stereo not given) | 0.6006
